ELG1 repair inh: ELG1-dependent DNA repair inhibition; AID 504467; HEK293T ELG1-luciferase reporter, luminescence, 16 h; DNA damage induced by 5-fluorouridine; Potency, µM (series often up to 46.1 µM), without a hit: at the highest dose activity change, negative = inhibition, actives largely listed as inhibitors; actives 2.3% (n = 330,000); further: potency means the concentration at half of the fitted maximal effect; nearly all actives have a fitted effect of over 55% in size
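Step one: seed 2,000 cells per well. Step two: pin-transfer compound or DMSO alongside 5-fluorouridine. Step three: incubate 16 hr, 37 °C, 5% CO2. Step four: add ONE-Glo, wait 30 min, read luminescence.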
IL-1B inflam inh: blocks inflammasome-driven IL-1 beta release; activity change, % at 57.5 µM; AID 743279; THP-1 LPS/ATP IL-1B secretion, AlphaLISA, 16 h; hits give low values; actives 4.7% (n = 360,000); in the data active means activity change below about -50%; inconclusive means mostly about -30% to -49%
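Secreted IL-1B measured by AlphaLISA bead assay after 16 h compound exposure of THP-1 cells; compounds (final up to 57.5 uM) added 1 h before LPS (250 ng/mL) and ATP (1.25 mM) stimulation; lower signal means less secretion.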
TDP1 cell CPT: DT40-hTDP1 cell growth loss with CPT; actives 12% (n = 420,000); AID 686979; Potency, µM (series often up to 46.2 µM), for the others: top-dose activity change, negative = growth inhibition, most hits filed as inhibitors; chicken DT40 Tdp1-/-;hTDP1 cells + 20 nM CPT, ATP luminescence, 48 h; further: potency means the concentration at half of the fitted maximal effect; nearly all actives have a fitted effect of over 55% in size
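Chicken DT40 Tdp1-/- cells stably complemented with human TDP1 were seeded at 400 cells/well in medium containing 20 nM camptothecin, exposed to pin-transferred compounds, and grown at 37 °C for at least 48 hr. Viability was read as ATP luminescence.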
TDP1 inh: inhibitors of human tyrosyl-DNA phosphodiesterase TDP1 | Q9NUW8 | recombinant TDP1, AlphaScreen DNA substrate cleavage | Potency, µM (titrated, usually from 130 µM), inactives show at the highest dose activity change, negative = inhibition, usual class: inhibitors | actives 0.28% (n = 350,000); further: potency means the concentration at half of the fitted maximal effect; nearly all actives have a fitted effect of over 40% in size
Target sequence (Q9NUW8 whole entry, looked up): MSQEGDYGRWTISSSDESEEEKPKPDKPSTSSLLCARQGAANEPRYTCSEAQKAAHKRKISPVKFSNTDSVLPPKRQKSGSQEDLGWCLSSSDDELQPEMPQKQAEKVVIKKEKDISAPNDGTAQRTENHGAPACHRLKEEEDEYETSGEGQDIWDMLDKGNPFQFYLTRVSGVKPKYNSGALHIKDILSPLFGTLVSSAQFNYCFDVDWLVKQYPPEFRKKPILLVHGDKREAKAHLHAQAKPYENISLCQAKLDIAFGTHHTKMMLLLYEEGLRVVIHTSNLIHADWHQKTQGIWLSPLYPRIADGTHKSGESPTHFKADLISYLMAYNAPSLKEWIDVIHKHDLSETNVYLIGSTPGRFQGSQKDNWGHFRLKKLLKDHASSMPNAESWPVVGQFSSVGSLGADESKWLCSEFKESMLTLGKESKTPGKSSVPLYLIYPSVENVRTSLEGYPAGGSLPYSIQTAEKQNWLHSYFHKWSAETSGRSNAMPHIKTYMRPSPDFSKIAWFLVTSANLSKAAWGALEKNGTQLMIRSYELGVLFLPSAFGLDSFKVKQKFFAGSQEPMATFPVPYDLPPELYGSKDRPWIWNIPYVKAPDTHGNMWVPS
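E. coli-derived human Tdp1, 1 nM final. Cpd preinc 15 min RT; substrate 15 nM final, 5 min RT; AS bead mix 10 ug/ml final, 10 min RT. Signal loss = tyrosine-FITC cleavage. No-enzyme wells = max signal.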
DT40 TDP1 no CPT: qHTS for Inhibitors of human tyrosyl-DNA phosphodiesterase 1 (TDP1): qHTS in cells in absence of CPT; DT40 Tdp1-/- hTDP1 cells, no CPT, ATP luminescence, 48 h; actives 15% (n = 420,000); Potency, µM (series often up to 46.2 µM), without a hit: at the top dose activity change, negative = growth inhibition, usual class: inhibitors; AID 686978, 2013; further: potency means the concentration at half of the fitted maximal effect; nearly all actives have a fitted effect of over 55% in size
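Chicken DT40 Tdp1-/- cells stably complemented with human TDP1 were seeded at 400 cells/well with DMSO in place of 20 nM camptothecin. After compound pinning, cells grew at least 48 hr at 37 °C; viability read by CellTiter-Glo luminescence.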
Giardia kill: Giardia lamblia killing | Giardia lamblia trophozoite viability | activity change, % at 7.66 µM, hits read low | actives 0.15% (n = 340,000); in the data active means activity change below about -80%; inconclusive means between about -30% and that limit;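 further: parasites exposed to compound for two days anaerobically before the ATP read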
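Compounds were tested on trophozoites seeded at 100 cells/well and held 48 hrs at 37 deg C anaerobically. An ATP-based luminescent kit measured the remaining live cells.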
Starred values were filed as active, the others as inactive; [ ] = remark or other dose. The list is not random: actives were taken first. Their share in the collection is about 19%. Unless noted, the call rests on the fitted dose curve; in most records, active means well fitted curve in the direction sought with a large enough effect; inconclusive means small, poorly fitted or top-dose-only effect, or another doubt; inactive means no such curve, though single readings can be large; an effect the other way counts as inactive or inconclusive. On the % scale 0 is the no-effect control and ±100 the full control effect.

Results for CCCCn1c(SCC(=O)NC2CC2)nc2cc(C(=O)OC)ccc2c1=O ?
IL-1B inflam inh: 22.9; TDP1 cell CPT: -15.4%; DT40 TDP1 no CPT: -22.4%

How did CCC(Cc1ccccc1)NS(=O)(=O)c1ccc2c(c1)NC(=O)CO2 (stereo unspecified) do in these assays?
ELG1 repair inh: 1.8%; IL-1B inflam inh: -7.4; TDP1 cell CPT: inconclusive; TDP1 inh: 2.0%; DT40 TDP1 no CPT: -21.5%; Giardia kill: -9.6

How did CCOc1cc2nc(-c3ccc(OC)c(OC)c3)nc(NCCCN3CCOCC3)c2cc1OC do in these assays?
ELG1 repair inh: inconclusive; IL-1B inflam inh: -60.4*; TDP1 cell CPT: inconclusive; TDP1 inh: 1.5%; DT40 TDP1 no CPT: 20.6µM*; Giardia kill: 6.2

What do the screens show for `CC(C)C[C@@H](COCc1ccc([N+](=O)[O-])cc1)N1CCN(C(=O)c2ccc(C(F)(F)F)cc2)CCC1=O`?
IL-1B inflam inh: -24.0; TDP1 cell CPT: inconclusive; DT40 TDP1 no CPT: 16.4µM*

How did O=C(NC(=O)N1CCN(c2ccc([N+](=O)[O-])cn2)CC1)c1c(Cl)cccc1Cl do in these assays?
ELG1 repair inh: 24.1%; TDP1 cell CPT: 9.2µM*; DT40 TDP1 no CPT: inconclusive; Giardia kill: -20.1

How did CC(NC(=O)CN(c1ccc(Cl)cc1)S(C)(=O)=O)c1ccccc1 (stereo unspecified) do in these assays?
ELG1 repair inh: -5.6%; IL-1B inflam inh: -8.8; TDP1 cell CPT: 4.6%; DT40 TDP1 no CPT: 4.7%; Giardia kill: -5.0

How did CN(Cc1ccccc1)C(=O)CSc1nc2ccccc2n1Cc1ccccc1F do in these assays?
TDP1 cell CPT: inconclusive; TDP1 inh: 3.8%; DT40 TDP1 no CPT: 6.51µM*

What do the screens show for `Cc1ccc(CNC(=O)c2ccc(CN3CC(=O)N4CCCCC4C3=O)cc2)cc1` (stereo unspecified)?
TDP1 cell CPT: -3.4%; TDP1 inh: 1.2%; DT40 TDP1 no CPT: -16.4%

How did COC(=O)C1=C(C)N(Cc2ccccc2)C(=NCc2ccccc2)N[C@H]1c1cccc(C(F)(F)F)c1 do in these assays?
ELG1 repair inh: 26.8%; IL-1B inflam inh: inconclusive; TDP1 cell CPT: 5.8µM*; TDP1 inh: 0.6%; DT40 TDP1 no CPT: 5.8µM*; Giardia kill: 1.5

Results for CCN(CC)CCCNc1oc(-c2cccc(Cl)c2)nc1C#N ?
ELG1 repair inh: 23.7%; IL-1B inflam inh: -8.6; TDP1 cell CPT: inconclusive; TDP1 inh: 0.0%; DT40 TDP1 no CPT: 23.1µM*; Giardia kill: 4.5

What do the screens show for `O=C1/C(=C/c2ccccc2)CCCc2ccccc21`?
ELG1 repair inh: inconclusive; IL-1B inflam inh: -19.3; TDP1 cell CPT: -16.2%; TDP1 inh: 4.2%; DT40 TDP1 no CPT: inconclusive; Giardia kill: 2.8

What do the screens show for `COc1ccccc1C(=O)NCC(=O)N1CC=C(c2ccccc2)CC1`?
ELG1 repair inh: inconclusive; IL-1B inflam inh: -10.0; TDP1 cell CPT: inconclusive; TDP1 inh: 1.5%; DT40 TDP1 no CPT: inconclusive; Giardia kill: -0.5

Results for CC1=C(C(=O)OC(C)C)C(c2ccc3c(c2)OCO3)NC(=O)N1 (stereo unspecified) ?
ELG1 repair inh: 17.8%; IL-1B inflam inh: 1.3; TDP1 cell CPT: -14.0%; TDP1 inh: 2.7%; DT40 TDP1 no CPT: -1.2%; Giardia kill: 1.8

How did C=CCOC(=O)C1=C[C@H](c2csc3ccccc23)C[C@H](OCc2ccc(CO)cc2)O1 do in these assays?
IL-1B inflam inh: -0.1; TDP1 cell CPT: inconclusive; DT40 TDP1 no CPT: 20.6µM*; Giardia kill: -13.1

Results for Cc1cccc2sc(N(CCCN(C)C)C(=O)COc3ccccc3)nc12 ?
TDP1 cell CPT: -5.4%; TDP1 inh: 7.5%; DT40 TDP1 no CPT: -6.1%

What do the screens show for `O=C(Nc1cccc(Cl)c1)c1cccc(N2C(=O)C3CC=CCC3C2=O)c1` (stereo unspecified)?
ELG1 repair inh: -7.9%; IL-1B inflam inh: -7.5; TDP1 cell CPT: inconclusive; TDP1 inh: 25.1µM*; DT40 TDP1 no CPT: inconclusive; Giardia kill: 12.7

Results for O=C(Nc1ccn(Cc2cccc3ccccc23)n1)c1cccnc1 ?
ELG1 repair inh: inconclusive; IL-1B inflam inh: -4.3; TDP1 cell CPT: inconclusive; TDP1 inh: 5.5%; DT40 TDP1 no CPT: inconclusive; Giardia kill: 4.3

What do the screens show for `Cc1cc(C)n(-c2nc(C)c(C)c(=O)n2CC(=O)Nc2ccc([N+](=O)[O-])cc2)n1`?
TDP1 cell CPT: inconclusive; TDP1 inh: 2.6%; DT40 TDP1 no CPT: 20.6µM*

How did COc1ccc(C(=O)Nc2ccc3c(c2)C(=O)N(C)C3=O)cc1OC do in these assays?
ELG1 repair inh: 14.5%; IL-1B inflam inh: 10.8; TDP1 cell CPT: 1.6%; DT40 TDP1 no CPT: -24.3%; Giardia kill: -4.1

Results for COCc1c(C(=O)Nc2ccc3nc(N4CCOCC4)sc3c2)oc2ccccc12 ?
ELG1 repair inh: 13µM*; IL-1B inflam inh: -17.3; TDP1 cell CPT: 14.6µM*; TDP1 inh: 1.1%[56.1 µM]; DT40 TDP1 no CPT: inconclusive; Giardia kill: 15.2

Results for O=C(Nc1ccc(F)cc1)C(c1ccccc1)N1CCN(CC(=O)N2CCOCC2)CC1 (stereo unspecified) ?
ELG1 repair inh: inconclusive; IL-1B inflam inh: -23.7; TDP1 cell CPT: -19.5%; TDP1 inh: -1.8%; DT40 TDP1 no CPT: 27.1%; Giardia kill: 13.7

Results for O=C(NN=C1CCCC1)c1ccc(Cl)cc1 ?
ELG1 repair inh: -21.6%; IL-1B inflam inh: -5.6; TDP1 cell CPT: 14.3%; DT40 TDP1 no CPT: -17.9%; Giardia kill: 5.4

Results for COc1cccc(/C=N/NC(=S)Nc2cccnc2)c1 ?
ELG1 repair inh: inconclusive; IL-1B inflam inh: -5.6; TDP1 cell CPT: 2.31µM*; TDP1 inh: 0.0%; DT40 TDP1 no CPT: 4.61µM*; Giardia kill: -12.4

What do the screens show for `COc1ccccc1C(=O)Nc1sc2c(c1C(=O)NCc1ccco1)CCCC2`?
ELG1 repair inh: 1.7%; IL-1B inflam inh: 10.7; TDP1 cell CPT: inconclusive; TDP1 inh: 5.9%; DT40 TDP1 no CPT: -19.9%; Giardia kill: 1.0

How did c1coc(-c2nc3ccccc3nc2-c2ccco2)c1 do in these assays?
ELG1 repair inh: 17.7%; IL-1B inflam inh: inconclusive; TDP1 cell CPT: 18.4µM*; DT40 TDP1 no CPT: inconclusive; Giardia kill: -6.4

What do the screens show for `Cc1ccc(F)cc1C(=O)N1CCCC(c2cc(C(=O)NCc3ccc(F)cc3)no2)C1` (stereo unspecified)?
IL-1B inflam inh: inconclusive; TDP1 cell CPT: inconclusive; DT40 TDP1 no CPT: 14.6µM*
